From ChEMBL document CHEMBL1157539, “Thousands of chemical starting points for antimalarial lead identification” (Nature, 2010)

System: HepG2
Assay: GSK_TCMDC: Percent inhibition of human HepG2 cell line. Test compounds present at 10uM.
Assay type: functional

For `COc1cc(C(=O)NC2CCN(Cc3ccccc3)CC2)ccc1-c1nc2cc(Cl)c(C)cc2[nH]1`, which Inhibition is on record?
The Inhibition was 0%.

For `O=C(Nc1cccc(CN2CCCN(Cc3ccc(F)cc3)CC2)c1)c1cc2ccccc2s1.O=C(O)C(F)(F)F`, which Inhibition is on record?
The Inhibition was 29%.

How did the Inhibition turn out when `Cc1ccc(NC(=O)N2CCCN(CCCCCNC(=O)/C=C/c3ccc(Cl)c(Cl)c3)CC2)cc1C` was run?
The Inhibition was 62%.

How did the Inhibition turn out when `O=C(/C=C/c1ccc(Cl)c(Cl)c1)NCCCCCN1CCC(NC(=O)c2ccc(F)cc2F)CC1` was run?
The Inhibition was 17%.

`Cc1ccc(Cn2ncc(N3CCC(N)CC3)c(Cl)c2=O)cc1NC(=O)Nc1ccc(-c2ccccc2)cc1.O=C(O)C(F)(F)F` was tested. Which Inhibition did it give?
Its Inhibition is 29%.

`CC(C)c1ccc(NC(=O)c2ccc(C(=O)NC3CCN(Cc4ccccc4)CC3)cc2)cc1.O=C(O)C(F)(F)F` was tested. Which Inhibition did it give?
The Inhibition was 30%.

How did the Inhibition turn out when `CCn1c(CN2CCN(Cc3ccccc3)CC2)nc2cc(NC(=O)c3cccs3)ccc21` was run?
The Inhibition was 0%.

For `CC(C)CCN(Cc1cncn1Cc1cccc(Cl)c1)C(=O)c1cncc(-c2ccccc2)c1`, which Inhibition is on record?
Its Inhibition is 9%.

`c1cncc(-c2cccc(CNc3nccc(Nc4ccc(OCCN5CCOCC5)cc4)n3)c2)c1` was tested. Which Inhibition did it give?
Its Inhibition is 1%.

For `O=C(O)C(F)(F)F.O=S(=O)(NCCN1CCCC1)c1ccc(-c2cccc(CNCc3ccc(F)cc3)c2)cc1`, which Inhibition is on record?
The Inhibition was 76%.

Which Inhibition does the source give for `CCCC[C@H](NC(=O)O[C@H](COc1ccc(OCc2ccccc2)cc1)C(C)(C)C)C(=O)C(=O)Nc1cc[nH]n1` here?
Its Inhibition is 21%.

Which Inhibition does the source give for `O=C(Nc1cccc(-c2cccc(-c3nc4ccccc4[nH]3)c2)c1)Nc1ccc2c(c1)OCO2` here?
Its Inhibition is 25%.

Which Inhibition does the source give for `CS(=O)(=O)CCNCc1nc(-c2ccc3c(Nc4ccc(Cl)cc4F)ccnc3c2)cs1` here?
The Inhibition was 19%.

`Cc1cccc2nc(-c3ccc(-c4ccc(CNCCCN5CCCC5=O)cc4)cc3)[nH]c12.O=C(O)C(F)(F)F` was tested. Which Inhibition did it give?
Its Inhibition is 7%.

How did the Inhibition turn out when `CC(C)(C)C(=O)N1CCN(c2ccc([N+](=O)[O-])c(NC3CC3)c2)CC1` was run?
The Inhibition was 8%.

Which Inhibition does the source give for `COc1cc(NC(=O)N2CCOC(CCN3CCC(c4ccccc4)CC3)(c3ccc(Cl)c(Cl)c3)C2)cc(OC)c1` (stereo unspecified) here?
Its Inhibition is 12%.

For `COc1ccc2c(=O)ccn(CCN3CCC(NCc4ccc5c(n4)NC(=O)CS5)CC3)c2c1.Cl`, which Inhibition is on record?
The Inhibition was 7%.

With `COc1ccc(-c2ccc(NC(=O)c3ccc(Cl)cc3)cc2)cc1CN1CCCN(C)CC1.O=C(O)C(F)(F)F` as the molecule, how does the Inhibition read?
Its Inhibition is 27%.

For `COc1ccccc1C1CN(Cc2coc3ccccc3c2=O)Cc2ccccc2O1` (stereo unspecified), which Inhibition is on record?
Its Inhibition is 4%.

With `CNC(=O)c1ccccc1Nc1nc(Nc2cccc(CS(C)(=O)=O)c2)ncc1C.O=CO` as the molecule, how does the Inhibition read?
Its Inhibition is 74%.

For `O=C(Nc1ccc(CN2CCN(S(=O)(=O)c3cccc(Cl)c3)CC2)cc1)c1cccs1.O=C(O)C(F)(F)F`, which Inhibition is on record?
The Inhibition was 9%.

`Cc1cc(C(=O)NC2CCN(CC3(c4ccccc4)CCCCC3)CC2)on1` was tested. Which Inhibition did it give?
The Inhibition was 0%.

With `O=C(/C=C/c1ccc(Cl)c(Cl)c1)NCCCCCN1CCCN(C(=O)Nc2ccc(Cl)cc2)CC1` as the molecule, how does the Inhibition read?
Its Inhibition is 21%.

How did the Inhibition turn out when `CC1CN(S(=O)(=O)c2ccc(NC(=O)c3cc(-c4ccccc4O)n[nH]3)cc2)CC(C)O1` (stereo unspecified) was run?
Its Inhibition is 21%.

How did the Inhibition turn out when `c1ccc2sc(Sc3ncnc4sccc34)nc2c1` was run?
The Inhibition was 7%.

Which Inhibition does the source give for `Cc1ccc(C(=O)Nc2cccc([N+](=O)[O-])c2)cc1S(=O)(=O)N1CC(C)CC(C)C1` (stereo unspecified) here?
Its Inhibition is 24%.
